Experimental data as given in ChEMBL document CHEMBL4513216, “Probing the Open Global Health Chemical Diversity Library for Multistage-Active Starting Points for Next-Generation Antimalarials” (ACS Infect Dis, 2020).
Screen size: about 65,000 compounds; about 2,100 (3.2%) showed an effect of 50% or more. The median lay at about -52%. The full list was thinned out, with strong results kept by preference.

test system: Plasmodium falciparum; experiment: Screen against P. falciparum Asexual Blood Stage (ABS), at 5uM; type: functional, Dd2; conditions: tested at 5 uM

Row | SMILES | INHIBITION [%]
1 | Cc1ccc(CN2C[C@@H]3CCN(Cc4cccnc4)C(=O)[C@H]3C2)s1 | -93.5
2 | CC(Cn1cccn1)NCC(=O)NC1CCOCC1 (stereo not drawn) | -32.4
3 | Cn1cc(C2=CCN(CCCC(=O)Nc3ccc(C#N)cc3)CC2)cn1 | -69.1
4 | c1ccc(CN2CCC3(CC2)CCN(Cc2cccs2)C3)nc1 | 54.8
5 | O=C(O)[C@H]1CN(Cc2ccccc2)C[C@@H]1C(=O)c1ccccc1 | -40.5
6 | CN(c1ncccc1C#N)C1CCN(CCc2ccccn2)CC1 | 20.6
7 | CN1CCN2C(=O)N(C3CCCCC3)C[C@H]2C1 | -52.1
8 | CCC1CCCCN1CCc1ccncc1 (stereo not drawn) | -81.4
9 | Cc1ccc(C(=O)N2C[C@@H]3OCCN(C(C)C)[C@@H]3C2)cn1 | -18.4
10 | O=C(NC[C@]12COC[C@H]1CN(Cc1cccnc1)C2)c1ccsc1 | 5.35
11 | O=C1CSC(c2ccc(O)cc2)c2sccc2N1 (stereo not drawn) | -74.5
12 | c1cnn(C[C@@H]2C[C@@H]3CN(CC4CC4)CC[C@@H]3N2c2nccs2)c1 | 89.9
13 | CN(C)c1cc(C2CCCNC2)ccn1 (stereo not drawn) | -11.8
14 | Cc1nccn1CCCN1CCCC(c2ccccc2)C1 (stereo not drawn) | 77.8
15 | COc1ncccc1CN1CC[C@H]2O[C@@H](c3nnc(C)o3)CC[C@H]21 | -71.9
16 | Cc1n[nH]c2c1C(c1ccc(Cl)cc1)SCC(=O)N2 (stereo not drawn) | -12.6
17 | COc1cc2nc(NCc3ccc(C)nc3)nc(N)c2cc1OC | 90.6
18 | COCc1cncc2c1CCN(Cc1cccs1)C2 | -1.55
19 | Cc1ccccc1CC(C)NC(=O)Nc1cnn(CC(N)=O)c1 (stereo not drawn) | -23.3
20 | Fc1ccccc1C1(CNC2CCOC3(CCOCC3)C2)CCCC1 (stereo not drawn) | 76.3
21 | COc1ccccc1C1SCC(=O)Nc2c1c(=O)[nH]n2C1CCOCC1 (stereo not drawn) | -116
22 | CC(C)COc1ccc(C2SCC(=O)Nc3c2c(=O)[nH]n3C(C)C)cc1 (stereo not drawn) | -35.2
23 | CN(Cc1cc(Cl)cc2cccnc12)CC1CCN(CCO)CC1 | 88.7
24 | Cc1cc(Cc2ccc(F)cc2)cc(C2CCCNC2)n1 (stereo not drawn) | 73.9
25 | COc1ccc(NC(=O)Nc2cnc(N3CCN(C)CC3)nc2)cc1Cl | 87.9
26 | Cc1cccc(CN2CCCC[C@H]3CN(c4ncccn4)C[C@H]32)c1 | -35.2
27 | NC1(c2nc(C(F)(F)F)cc(=O)[nH]2)CCCC1 | -131
28 | CNc1nccnc1C1CCN(C(C)C)CC1 | 10.5
